Laboratory results: the supplement of paper PMC9694430

Legend:
Assay in all cases: thermal shift delta Tm vs DMSO control; higher = stronger stabilization (binding)
Settings in all cases: 12.5 µM; protein concentration 2 µM
[1] = tested on: LOC_OS04G57630-cb004
Summary of the method: (§1)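 Rice kinase domain constructs, made in E. coli and purified, were placed in 96-well plates at 2 μM in 19.5 μl of 100 mM potassium phosphate pH 7.5, 150 mM NaCl, 10% glycerol and 5 × SYPRO Orange, with compound in DMSO. A temperature ramp from 25°C to 95°C at 0.05°C/s was used for differential scanning fluorimetry. The melting temperature shift is a triplicate mean compared with DMSO-only protein, derived from Boltzmann fits.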

[2] = tested on: LOC_OS05G07850-cb002
Summary of the method: as §1

[3] = tested on: LOC_OS05G16824-cb004
Summary of the method: as §1

[4] = tested on: LOC_OS05G28520-cb001
Summary of the method: as §1

[5] = tested on: LOC_OS05G30820-cb001
Summary of the method: as §1

[6] = tested on: LOC_OS05G43570-cb004
Summary of the method: as §1

[7] = tested on: LOC_OS06G16330-cb003
LOC_OS06G16330-cb003, sequence (as listed by the source): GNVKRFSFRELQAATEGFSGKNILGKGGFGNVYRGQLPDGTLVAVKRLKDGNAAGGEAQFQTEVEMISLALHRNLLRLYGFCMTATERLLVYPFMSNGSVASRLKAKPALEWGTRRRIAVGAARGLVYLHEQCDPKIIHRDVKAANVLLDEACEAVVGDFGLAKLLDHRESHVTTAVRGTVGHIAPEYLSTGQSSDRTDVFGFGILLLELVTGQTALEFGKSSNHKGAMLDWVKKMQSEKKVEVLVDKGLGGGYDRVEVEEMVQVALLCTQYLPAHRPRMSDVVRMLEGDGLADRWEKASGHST
Summary of the method: as §1

[8] = tested on: T1, LOC_OS06G22820-cb001
T1 sequence (whole entry): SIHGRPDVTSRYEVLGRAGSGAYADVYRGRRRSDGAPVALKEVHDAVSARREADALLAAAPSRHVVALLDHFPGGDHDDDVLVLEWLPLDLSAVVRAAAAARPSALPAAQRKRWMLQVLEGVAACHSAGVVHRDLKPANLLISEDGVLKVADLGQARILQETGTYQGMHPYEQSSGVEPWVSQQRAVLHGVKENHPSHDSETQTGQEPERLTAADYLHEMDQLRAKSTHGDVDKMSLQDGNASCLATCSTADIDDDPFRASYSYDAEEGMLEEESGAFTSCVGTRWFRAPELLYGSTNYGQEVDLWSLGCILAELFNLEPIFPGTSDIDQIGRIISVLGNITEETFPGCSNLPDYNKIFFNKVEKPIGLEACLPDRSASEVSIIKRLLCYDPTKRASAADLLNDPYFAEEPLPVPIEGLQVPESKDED
Summary of the method: as §1

[9] = tested on: LOC_OS07G06570-cb004
Summary of the method: as §1

[10] = tested on: LOC_OS07G07230-cb001
Summary of the method: as §1
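Also: purified Escherichia coli-expressed rice kinase domain construct.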

| Structure (SMILES) | thermal shift delta Tm [1] | thermal shift delta Tm [2] | thermal shift delta Tm [3] | thermal shift delta Tm [4] | thermal shift delta Tm [5] | thermal shift delta Tm [6] | thermal shift delta Tm [7] | thermal shift delta Tm [8] | thermal shift delta Tm [9] | thermal shift delta Tm [10] |
| --- | --- | --- | --- | --- | --- | --- | --- | --- | --- | --- |
| COc1ccc(CNC(=O)Nc2ncc([N+](=O)[O-])s2)cc1 | -0.18 °C | -0.24 °C | 0.88 °C | 1.04 °C | 0.63 °C | 0.59 °C | 0.38 °C | 0.52 °C | 0.68 °C | 0.25 °C |
| CC[C@H](CO)Nc1nc(NCc2ccccc2)c2ncn(C(C)C)c2n1 [Roscovitine (Seliciclib,CYC202)] | -0.29 °C | 0.09 °C | -1.49 °C | 0.43 °C | 0.33 °C | 0.28 °C | 0.01 °C | 0.63 °C | 0.88 °C | 0.44 °C |
| C[S+]([O-])c1ccc(-c2nc(-c3ccc(F)cc3)c(-c3ccncc3)[nH]2)cc1 (stereo not given) | 0.89 °C | 1.83 °C | -0.97 °C | 1.26 °C | 0.6 °C | 1.12 °C | 0.69 °C | 0.87 °C | 1.21 °C | 0.43 °C |
| O=C(NOC[C@H](O)CO)c1ccc(F)c(F)c1Nc1ccc(I)cc1F | -0.16 °C | -0.38 °C | 0.88 °C | 0.62 °C | 0.37 °C | 1.5 °C | 0.23 °C | 1.03 °C | 1.11 °C | 0.26 °C |
| Nc1cccc(-c2cc3c(Oc4cccc(O)c4)ncnc3[nH]2)c1 | 1.21 °C | 11.1 °C | 5.59 °C | 0.57 °C | 1.14 °C | 0.77 °C | 4.75 °C | 0.88 °C | 1.36 °C | -0.21 °C |
| Cc1cc(C(C)Nc2ccccc2)c2nc(N3CCOCC3)cc(=O)n2c1 (stereo not given) | -0.32 °C | 0.35 °C | -2.9 °C | 0.25 °C | 0.38 °C | 0.22 °C | 0.32 °C | 0.59 °C | 0.64 °C | 0.53 °C |
| C[C@@H](NC(=O)c1ncnc(N)c1Cl)c1ncc(C(=O)Nc2cc(C(F)(F)F)c(Cl)cn2)s1 | 0.51 °C | 4.01 °C | -2.64 °C | 1.62 °C | 0.73 °C | 0.28 °C | 0.58 °C | 0.53 °C | 1.4 °C | 0.05 °C |
| C[C@@H](Oc1cc(-n2cnc3ccc(CN4CCN(C)CC4)cc32)sc1C(N)=O)c1ccccc1C(F)(F)F | 1.23 °C | 2.4 °C | -4.79 °C | -0.16 °C | 0.61 °C | 0.21 °C | 2.19 °C | 0.97 °C | 1.02 °C | 0.47 °C |
| O=C(O[C@@H]1Cc2c(O)cc(O)cc2O[C@@H]1c1cc(O)c(O)c(O)c1)c1cc(O)c(O)c(O)c1 [(-)-Epigallocatechin Gallate] | 0.03 °C | -2.62 °C | -0.59 °C | 0.94 °C | 0.74 °C | 1.57 °C | 0.52 °C | 1.84 °C | -0.75 °C | 0.18 °C |
| N#Cc1ccc2ncnc(NCCc3ccccc3)c2c1 [Senexin A] | 0.34 °C | 4.61 °C | 4.32 °C | 0.11 °C | 0.16 °C | 0.23 °C | 2.48 °C | 0.4 °C | 1.46 °C | 0.54 °C |
